Assay results from PubChem BioAssay AID485314 (National Center for Advancing Translational Sciences (NCATS), 2010).
Screen size: about 340,000 compounds; about 4,500 (1.3%) were called active. Not shown: some 5% with an inconclusive outcome. Calls follow the shape of the dose curve; as a rule, active = well fitted inhibition curve with a large enough effect; inconclusive = small, poorly fitted or top-dose-only effect, or another doubt; inactive = no such curve, though single readings can be large or run the other way. What follows is part of a selection rich in actives, with near analogues and random picks from the rest. Entries that show only a call come without a potency.

biological target: DNA polymerase beta (Homo sapiens) (UniProt P06746); test: qHTS Assay for Inhibitors of DNA Polymerase Beta; details: Pol beta primer extension/strand displacement, fluorescence kinetic; series mostly up to 114 µM
Description: The base excision repair system in human cells is a target for therapeutic modulation of the response to irradiation treatment and DNA-damaging drugs. A key enzyme in this system is the bi-functional DNA polymerase known as DNA polymerase Beta (Pol Beta). The following is a homogeneous kinetic assay to study the primer extension and strand-displacement reaction catalyzed by pol beta.
A stepwise description of the 1536-well assay is shown in next Table. Three microliters of reagents (buffer in column 3 and 4 as negative control and 10 nM Pol beta in columns 1, 2, and 5-48) was dispensed into 1,536-well black solid-bottomed plate. Compounds (23 nL) were transferred via Kalypsys pin tool equipped with 1536-pin array (10 nL slotted pins, V&P Scientific, San Diego, CA). The plates were incubated for 15 min at room temperature, and 1 uL substrate (50 nM final concentration) were added to start the reaction and immediately read at 0 min read on Viewlux reader. The plate were further incubated for 10 min at room temperature, and then read on Viewlux again. Throughout the screen, reagent bottle and all liquid lines were chilled and made light-tight to minimize reagent degradation. All screening operations were performed on a fully integrated robotic system (Kalypsys, San Diego, CA) containing one RX-130 and two RX-90 anthropomorphic robotic arms (Staubli, Duncan, SC). Library plates were screened starting from the lowest and proceeding to the highest concentration, and a double-dipping step of the highest concentration was required to access higher concentrations of compounds. Vehicle-only plates, with DMSO being pin-transferred to the entire column 5-48 compound area, were inserted uniformly at the beginning and the end of each library in order to monitor for and record any shifts in the background, which can be affected by reagent dispensers or loss in enzyme activity overtime. Screening data were corrected, normalized, and concentration-effect relationships were derived by using publicly-available curve fitting algorithms developed in-house (http://ncgc.nih.gov/pub/openhts). A four parameter Hill equation was fitted to the concentration-response data by minimizing the residual error between the modeled and observed responses.
Potency is read from the fitted curve at half-maximal effect.

Compound	Potency
O=c1c2ccccc2c(-c2ccc(Br)cc2)nn1Cc1ccccc1	inactive
CCOC(=O)c1sc2nc(CSCC(=O)OCc3ccc(C(=O)OC)o3)[nH]c(=O)c2c1C	inactive
COc1ccc(NC(=O)c2cnc(NS(=O)(=O)c3ccccc3)nc2)cc1	inactive
C=CCOC(=O)C1=C[C@@H](c2ccccc2)C[C@@H](OCc2ccc(CO)cc2)O1	inactive
COc1ccc(C)cc1NC(=O)CNCc1cccs1	inactive
O=C(CSc1nc2ccccc2o1)N/N=C/c1ccccc1C(=O)O	inactive
CCOC(=O)c1cc(-c2ccccc2)n(CCC(=O)Nc2ccccc2CC)c1C	inactive
CN(C)CCNC(=O)c1[nH]nc2c1CCc1ccccc1-2	inactive
Cc1ccc(OCC(=O)Nc2ccc(-c3nnc(-c4ccco4)o3)cc2)cc1	14.1 µM (active)
Cc1ccc(-n2nc3ccc(NC(=O)/C=C/c4ccco4)cc3n2)cc1C	44.7 µM (active)
Cc1ccn2c(Nc3ccc4c(c3)OCCO4)c(-c3ccc(C)s3)nc2c1	inactive
O=C(NCc1ccc2c(c1)CCN2C(=O)c1ccccc1)Nc1cc(F)ccc1F	inactive
CCc1ccc(NC(=O)c2cc(S(=O)(=O)NC3CCCCCC3)ccc2F)cc1	inactive
Cc1ccc(/C=C/C(=O)Nc2ccc([N+](=O)[O-])c(NC(=O)/C=C/c3ccc(C)o3)c2)o1	11.2 µM (active)
Cc1cc(C)c2nc3nc(C)cc(C)c3c(N)c2c1	39.8 µM (active)
CC(Nc1ccc(-c2nc(-c3ccco3)no2)cc1[N+](=O)[O-])c1ccccc1 (configuration not stated)	20 µM (active)
COc1ccc(Cl)cc1NC(=O)c1cccc(N2C(=O)C3CC=CCC3C2=O)c1 (configuration not stated)	inactive
COc1ccc(-n2nc(C(=O)NCCc3ccc(Cl)cc3)c3c4ccccc4n(C)c3c2=O)cc1Cl	inactive
CCOC(=O)c1ccc(-c2ccc(/C=C(\C#N)C(=O)Nc3ccc(OCC)cc3)o2)cc1	inactive
Cc1c(Cl)cccc1NC(=O)C(=O)NCCc1csc2nc(-c3ccccc3F)nn12	inactive
COc1ccc(Cl)cc1N(C)C(=O)c1cc2c(=O)oc3ccc(C)cc3c2s1	inactive
O=C(Nc1ccc(NC(=O)c2cccs2)cn1)c1ccco1	inactive
CC(=O)Nc1ccc(S(=O)(=O)N2CCN(c3ccccc3)CC2)cc1	inactive
CC(=O)N1CCc2cc(Br)cc(S(=O)(=O)CCC(=O)NCCc3ccc(Cl)cc3)c21	inactive
COc1c(O)cc2oc(-c3ccc(O)c(O)c3)cc(=O)c2c1O	6.31 µM (active)
Cc1ccccc1CCNC(=O)C1CCN(c2nc3ccccc3nc2C(F)(F)F)CC1	inactive
Cc1cc(C)c(OCC(=O)N/N=C/c2ccco2)c(C)c1	inactive
